# This is one part of a sample in which hits are shown more often than they occur.
# BL2 CD40 inh: CD40 pathway inhibition in BL2 cells; BL2 NF-kB luciferase reporter, CD40L-induced, 4 h; inhibition, % at 10 µM; hit rate 0.94% among 83,000; AID 1053188;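 active = mean inhibition of at least 50% with a set share of replicates also reaching that level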;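 note: 0% = neutral control wells and 100% = IKK inhibitor VII at 50 µM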
# Active calls of the source: *; [ ] = remark or other dose.
SMILES,BL2 CD40 inh
CCCNC(=O)N1[C@H](C#N)[C@@H](c2ccc(-c3ccccc3F)cc2)[C@@H]1CO,2[25 µM]
Nc1ncnc2c1ncn2CCNCCc1ccccc1,0
CC(C)NC(=O)N1C2CN(CC(F)(F)F)CC1C2c1ccc(Br)cc1 (stereo not given),-1
COc1ccc2cc3c(N)nn(C(=O)Cc4c[nH]c5ccccc45)c3nc2c1,77*
C[C@@H]1CN([C@H](C)CO)C(=O)c2ccccc2-c2ccccc2CO[C@H]1CN(C)C(=O)[C@@H](Cc1ccccc1)N(C)C,-5[25 µM]
CN(C)CC(=O)N1[C@@H](CO)[C@@H](c2ccccc2)C12CN(Cc1cccnc1)C2,-8[25 µM]
O=C(Nc1ccc(C(F)(F)F)cc1)Nc1ccc2c(c1)[C@H]1C[C@@H](CC(=O)N3CCc4ccccc4C3)O[C@H](CO)[C@H]1O2,50*[25 µM]
COc1ccc2c3c(n(C)c2c1)[C@@H](CO)N(C(=O)Nc1ccc(F)cc1)CC31CN(Cc2ccccc2F)C1,58*[25 µM]
Cc1noc(C)c1S(=O)(=O)N(C)C[C@H]1OCCCC[C@@H](C)Oc2ccc(NS(=O)(=O)c3cn(C)cn3)cc2C(=O)N([C@@H](C)CO)C[C@H]1C,-2[25 µM]
O=C1CCCCc2sc(Br)c([N+](=O)[O-])c2N1,100*
OC(CSc1ccc(F)cc1)CN1CCN(c2ccccc2)CC1 (stereo not given),10
N#C[C@@H]1[C@H](c2ccc(C#CC3CCCC3)cc2)[C@H](CO)N1C(=O)Nc1ccc(F)cc1,0
CSc1nnc(CNC(=O)C23CC4CC(CC(C4)C2)C3)n1Cc1ccccc1,8
Cc1ccc(S(=O)(=O)N(C)C[C@H]2OCc3ccccc3-c3ccccc3C(=O)N([C@H](C)CO)C[C@H]2C)cc1,2
COCCNC(=O)C[C@H]1C[C@H]2c3cc(NC(=O)NC4CCCCC4)ccc3O[C@H]2[C@@H](CO)O1,1
O=C(CN1C(=O)CCC1=O)Nc1cccc2c1C(=O)NC2=O,2
COc1ccc(NC(=O)N2CC(=O)N3[C@H](C2)[C@@H](c2ccc(Br)cc2)[C@@H]3CO)cc1,-5[25 µM]
Cc1noc(C)c1NC(=O)N(C)C[C@H]1OCc2ccccc2-c2c(n(C)c3ccccc23)C(=O)N([C@@H](C)CO)C[C@@H]1C,21[25 µM]
O=C(CCN1CCC(c2ccccc2)C1)c1cccs1 (stereo not given),35
CCCCC(=O)Nc1ccc(Cl)cc1F,-11
Cn1cnc([N+](=O)[O-])c1Cl,12
c1ccc(OCCNc2ccn3nc(-c4ccccc4)cc3n2)cc1,-62
C[C@@H]1CN([C@H](C)CO)C(=O)c2cccc(NS(=O)(=O)c3ccc(F)cc3)c2O[C@H]1CN(C)C(=O)NC1CCCCC1,-2[25 µM]
Cc1ccc(S(=O)(=O)N(C)C[C@@H]2Oc3ccc(NC(=O)CCCN(C)C)cc3C(=O)N([C@@H](C)CO)C[C@H]2C)cc1,-8[25 µM]
COCCNC(=O)C[C@@H]1C[C@H]2c3cc(NC(=O)CN(C)C)ccc3O[C@H]2[C@@H](CO)O1,2[25 µM]
Cc1ccccc1OCC(=O)Nc1ccc2c(c1)Cc1ccccc1-2,7
COc1ccccc1NC(c1cccnc1)c1ccc2cccnc2c1O (stereo not given),49*
OCc1ccc(O)c2ncccc12,29
C[C@@H]1CN([C@H](C)CO)C(=O)Cc2cc(NS(=O)(=O)c3ccc(F)cc3)ccc2O[C@H]1CN(C)Cc1ccc(C(F)(F)F)cc1,56*
O=C(C[C@H]1C[C@H]2c3cc(NC(=O)C4CCC4)ccc3O[C@H]2[C@@H](CO)O1)NCCc1ccccc1,-9[25 µM]

# Source: PubChem
